Source: PubChem (National Center for Advancing Translational Sciences (NCATS))
Rows were chosen to be rich in hits. Some 7.3% of all compounds tested hit in one or more screens of this group.
Rab9 prom act – activators of Rab9 promoter; Potency, µM (series often up to 9.22 µM), hits mostly activators; Huh7 Rab9 promoter-luciferase reporter, luminescence, 24 h; 320,000 compounds, 2.8% hits; note: nearly all actives have a fitted effect of over 60% in size
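Promoter activation is measured as luciferase luminescence in Huh7 cells stably transfected with a Rab9 promoter–luciferase construct, following 24 h compound exposure at 37 °C and 10 min reagent incubation at ambient temperature.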
ELG1 genotox – genotoxicity induction in ELG1-luciferase HEK293T cells. HEK293T ELG1-luciferase reporter, luminescence, 16 h. AID 504466. Potency, µM (series often up to 46 µM), hits mostly activators. 330,000 compounds, 1.3% hits; note: nearly all actives have a fitted effect of over 60% in size
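Genotoxicity was scored as increased ELG1-luciferase reporter signal, measured by ONE-Glo luminescence (30 min, room temperature). Compound or vehicle exposure of the HEK293T reporter cells lasted 16 hr at 37°C.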
NPC1 promoter act – activates the NPC1 promoter; Potency, µM (series often up to 9.22 µM), actives largely listed as activators; AID 485313; Huh7 NPC1 promoter luciferase reporter, 24 h; 320,000 compounds, 2.4% hits; note: nearly all actives have a fitted effect of over 60% in size
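Cells: Huh7 expressing luciferase under the NPC1 promoter, 1500/well. Seeded 2 h, compound added, incubated 24 h at 37 °C. Luciferase reagent, 10 min ambient, then luminescence.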
SMN2 splice enh – SMN2 splice variant enhancement | HEK293 SMN2-luciferase splicing reporter, luminescence, 30-36 h | Potency, µM (titrated, usually from 46.1 µM), actives largely listed as activators | 210,000 compounds, 2.8% hits | AID 1458; note: nearly all actives have a fitted effect of over 55% in size
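qHTS luciferase splicing reporter: luminescence rises when SMN2 exon 7 is included in transfected HEK293 cells. Compound exposure lasted 30-36 h at 37C, with 4.5 mM final sodium butyrate as control, followed by a ONE-Glo read.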
Luc counter – counter-screen: inhibitors of Kinase-Glo firefly luciferase | Kinase-Glo luciferase, ATP luminescence, 8 min | Potency, µM (doses to about 38.3 µM), most hits filed as inhibitors | 200,000 compounds, 0.28% hits | AID 1379; note: nearly all actives have a fitted effect of over 60% in size
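Recombinant Kinase-Glo luciferase, 10 uM ATP (linear range), luciferin; imidazole pH 7.2 / KCl / MgCl2 / Tween / BSA buffer; 8 min RT; luminescence.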
FLuc counter – inhibits or activates purified firefly luciferase, miR-21 counter-screen | purified FLuc, Km substrates, luminescence inhibition | Potency, µM (titrated, usually from 57.5 µM), usual class: inhibitors | 360,000 compounds, 6.9% hits; note: nearly all actives have a fitted effect of over 55% in size
Target sequence (P08659 whole entry, looked up): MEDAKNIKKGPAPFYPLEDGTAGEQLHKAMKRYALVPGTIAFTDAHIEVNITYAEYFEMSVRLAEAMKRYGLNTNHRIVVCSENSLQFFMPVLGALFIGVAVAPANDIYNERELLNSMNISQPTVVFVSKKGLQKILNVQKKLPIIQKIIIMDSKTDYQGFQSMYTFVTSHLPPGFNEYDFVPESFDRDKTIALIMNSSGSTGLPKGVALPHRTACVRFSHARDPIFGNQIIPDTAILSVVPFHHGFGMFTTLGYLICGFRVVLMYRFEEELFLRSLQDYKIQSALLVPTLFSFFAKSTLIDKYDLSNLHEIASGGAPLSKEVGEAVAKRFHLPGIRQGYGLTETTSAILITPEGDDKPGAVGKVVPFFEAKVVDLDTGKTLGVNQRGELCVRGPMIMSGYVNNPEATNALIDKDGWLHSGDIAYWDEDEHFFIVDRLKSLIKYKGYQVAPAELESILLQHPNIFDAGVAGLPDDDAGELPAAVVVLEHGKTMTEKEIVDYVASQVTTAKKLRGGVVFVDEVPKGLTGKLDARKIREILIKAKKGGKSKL
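Purified P. pyralis luciferase, 10 nM final, with Km-level 10 uM D-luciferin and 10 uM ATP in 50 mM Tris acetate pH 7.5, 10 mM Mg acetate, 0.01% Tween-20, 0.05% BSA; 6-point qHTS titration about 60 µM downward; luminescence read.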
Numbers stand for hits; i = inactive; ? = inconclusive; nt = no result given; [ ] = dose if it differs, or a comment. Calls come from the whole dose curve; as a rule, active = well fitted curve in the direction sought with a large enough effect; inconclusive = small, poorly fitted or top-dose-only effect, or another doubt; inactive = no such curve, though single readings can be large; an effect the other way counts as inactive or inconclusive.

SMILES	Rab9 prom act	ELG1 genotox	NPC1 promoter act	SMN2 splice enh	Luc counter	FLuc counter
COC(=O)c1cc(=O)nc2sc(-c3ccccc3)nn12	i	i	i	i	i	i
Cc1cc(NS(=O)(=O)c2ccc(NC(=S)NC(=O)c3ccc(C(C)(C)C)cc3)cc2)no1	i	i	i	i	i	11µM
O=C(O)c1ccncc1.O=C(O)c1ccncc1.[Cl][Pt]([Cl])([Cl])[Cl]	nt	nt	nt	i[9.22 µM]	i[7.66 µM]	nt
CCOc1ccc(N2Cc3ncccc3C2=O)cc1	2.5µM	?	3.2µM	10µM	?	13µM
CCOc1ccc(Nc2oc(-c3ccc(COc4ccc(C)cc4)o3)nc2C#N)cc1	nt	nt	nt	nt	nt	i
CCOc1ccc(CCNC(=O)c2sc3ncccc3c2-n2cccc2)cc1OCC	nt	nt	nt	nt	nt	i
Cc1cccc(/C=N/NC(=O)c2cccc(NC(=O)c3ccccc3)c2)n1	i	i	i	nt	nt	10.7µM
CN(C)c1nc(N)nc(CSc2nc3cc(Cl)ccc3o2)n1	?	7.3µM	?	i	i	?
COc1ccc(Cc2nc(-c3ccccc3)no2)cc1	?	16µM	?	?	i	15µM
CCc1ccc(N=C2NC(=O)CC(C(=O)Nc3ccc(OC)cc3)S2)cc1 (stereo not drawn)	nt	nt	nt	i	nt	i
COc1ccc(OCc2cc(C(=O)N3CCSCC3)no2)c(Cl)c1	2.8µM	?	2.8µM	nt	nt	11µM
O=C(CSc1nnc(NC(=O)c2c(F)cccc2F)s1)Nc1ccccc1F	i	i	i	nt	nt	?
COc1ccc(OC)c(/C=C(\C#N)c2nc(-c3ccc(F)cc3)cs2)c1	nt	nt	nt	nt	nt	i
Clc1ccccc1Nc1ncnc2c1nc1n2CCCCC1	nt	nt	nt	nt	nt	17µM
Cc1c(C(=O)Nc2cccc([N+](=O)[O-])c2)csc1-c1ccccc1	1.3µM	?	0.71µM	28µM	i	0.85µM
COc1ccc(OC)c(N/C=C/C(=O)c2ccc(OC)c(OC)c2)c1	i	?	i	nt	nt	19µM
CNc1cnn(-c2ccc(C)cc2)c(=O)c1Sc1ccc(C)cc1	i	i	i	i	i	i
Cc1ccc(C)c(Nc2nn3c(=O)c4cc5c(cc4nc3s2)OCO5)c1	nt	nt	nt	i	nt	?
CCOC(=O)Nc1nc(-c2ccccc2)c(C)s1	nt	nt	nt	i[9.22 µM]	i[7.66 µM]	nt
CCCc1ccc(-c2cc(C(=O)N/N=C/c3ccc([N+](=O)[O-])o3)c3ccccc3n2)cc1	?	?	i	i	i	0.15µM
Cc1ccc(NC(=O)c2cc3c(s2)CCCC3)cc1	1.4µM	?	3.2µM	13µM	i	5.4µM
CC(=O)N1CCC2(CCCN(C(c3ccccc3)c3ccccc3)C2)CC1	nt	nt	nt	i	i	nt
CCOc1ccccc1C(=O)Nc1ccc(S(=O)(=O)Nc2ncccn2)cc1	nt	nt	nt	i	nt	i
COc1ccc(N(/N=C2\Sc3ccccc3C2=O)C(C)=O)cc1	?	?	i	16µM	i	12µM
O=c1c2ccccc2oc2nc(-c3ccco3)n(CCc3ccccc3)c(=O)c12	i	i	i	i	i	i
SMILES	Rab9 prom act	ELG1 genotox	NPC1 promoter act	SMN2 splice enh	Luc counter	FLuc counter
COc1ccc(NC(=O)c2oc3ccccc3c2NC(=O)C2CCCCC2)c(OC)c1	nt	nt	nt	i	nt	i
COc1cccc(NC(=O)CSc2nc(=O)n(Cc3cccnc3)c3c2CCC3)c1	nt	nt	nt	nt	nt	i
COc1ccc(C(=O)COC(=O)CCC(=O)Nc2ccc(C(C)=O)cc2)cc1	i	?	i	nt	nt	?
COc1ccccc1NC(=S)NNC(=O)c1c(Cl)c(C)nn1C	i	i	i	i	i	15µM
c1ccc(-c2csc(Nc3nc(N4CCOCC4)nc(N4CCOCC4)n3)n2)cc1	i	i	i	i	i	i
COc1cccc(NC(=O)CSc2ncnc3c2oc2ccccc23)c1	i	i	i	i	i	i
Cc1csc(NC(=O)CSc2nnc(NC(=O)COc3ccccc3)s2)n1	i	i	i	i	i	2.13µM
Cc1ccnc(Nc2nc3ccccc3o2)n1	0.4µM	1.2µM	?	2.5µM	13µM	3µM
CN(c1ccccc1)c1ccc(/C=N/N2CCOCC2)cc1	1.3µM	18µM	1.8µM	7.9µM	i	1.7µM
COc1ccccc1C(=O)NNC1=NS(=O)(=O)c2ccccc21	i	i	i	nt	nt	?
O=C(NCc1ccco1)c1cc2ccc(O)cc2oc1=O	?	?	?	i	5µM	11µM
O=C(NCCc1ccc2c(c1)OCCO2)c1ccccc1F	i	i	?	i	i	?
COc1ccc(NC(=O)Cc2nnc(SCC(=O)Nc3nccs3)n2C)cc1	i	i	i	nt	nt	15µM
CC(C)CCNS(=O)(=O)c1ccc(N2CCCCS2(=O)=O)cc1	nt	nt	nt	nt	nt	i
O=C(Nc1nc2ccccc2[nH]1)C1CCC1	2.8µM	?	?	13µM	?	17µM
Cc1ccc(N=Cc2cc(C)n(C3CCCC3)c2C)cc1	i	i	i	i	i	10.7µM
Cc1ccc2cccnc2c1	nt	nt	nt	i	nt	nt
O=C(Oc1ccccc1)c1ccc(NC(=O)c2ccco2)cc1	i	?	i	i	i	2.7µM
CC1=C(C(=O)N2CCN(c3ccc(Cl)cc3)CC2)C2(CCC(C)CC2)OC1=O (stereo not drawn)	nt	nt	nt	i	nt	i
Cc1ccc(-c2csc(NC(=O)/C=C/c3cccs3)n2)cc1C	i	i	i	i	i	?
CC1CCN(C(=O)/C=C/c2ccc(C(C)(C)C)cc2)CC1	i	?	i	i	i	15.1µM
Nc1cc2nn(-c3ccccc3)nc2cc1Cl	i	i	i	3.16µM	i	1.35µM
CCC1CCCCN1CC(=O)Nc1ccc2c(c1)OCCO2 (stereo not drawn)	i	i	i	nt	nt	24µM
CCCN1C(=O)/C(=C\C=C2/Sc3ccccc3N2CC)SC1=S	i	i	i	i	i	i
COc1cc(O)c(C(=O)/C=C/c2ccccc2)c(OC)c1	i	i	i	i	i	11µM
SMILES	Rab9 prom act	ELG1 genotox	NPC1 promoter act	SMN2 splice enh	Luc counter	FLuc counter
Cc1cc(N/N=C/c2ccncc2)nc2ccccc12	2.8µM	?	?	14µM	i	11µM
COc1ccc(CC(=O)Nc2ccc(-c3nnc(-c4ccccc4)o3)cc2)cc1OC	i	i	i	i	i	i
CC(C)CNC(=O)C1=CC(c2ccc3c(c2)OCO3)=NS(=O)(=O)N1C	nt	nt	nt	nt	nt	i
O=C(c1ccc2oc(CCc3ccccc3)nc2c1)N1CCC(O)CC1	1µM	?	1.3µM	nt	nt	11µM
CCc1ccc2c(c1)NC(c1ccc(C)cc1)=NC(c1cccs1)=N2	nt	nt	nt	i	nt	?
O=C(CCl)Nc1cccc(-c2cnc3ccccc3n2)c1	i	i	i	i	i	12µM
COc1nc(-c2ccccc2)ccc1-c1noc(-c2cccnc2)n1	?	i	i	nt	nt	?
CN(C)c1ccc(/C=N/NC(=O)c2cccc(C(=O)N/N=C/c3ccc(N(C)C)cc3)n2)cc1	i	i	i	i	i	?
